PubChem BioAssay (EPA / NIEHS)
Inconclusive results are not listed. Activity calls are given as the source filed them. How the source made its calls, unless noted: active means hit-call score of the fitted dose curve at least 0.9, where 1 is the maximum; inactive means score below 0.9.

What was measured:
[1] = molecular target: Paired box protein Pax-6 (Homo sapiens) (UniProt P26367); assay: ATG_Pax6_CIS: Attagene CIS-FACTORIAL HepG2 Assay for human Paired Box 6 (PAX6) (AID 2282956); details: HepG2 CIS-FACTORIAL PAX6 reporter transcription, RNA readout; actives raise or lower the signal
In short: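 Multiplexed cis-reporter HepG2 system; 24 h treatment; reporter mRNA read by RT-PCR/CE fluorescence; bidirectional fit vs DMSO.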

[2] = ATG_PPRE_CIS: Attagene CIS-FACTORIAL HepG2 Assay for human Peroxisome Proliferator-activated Response Element (PPRE) (AID 2282958); details: HepG2 PPRE cis-element reporter, Attagene transcription factor profiling; actives raise or lower the signal
In short: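 HepG2 cells transiently transfected with multiplexed cis-element reporter units measure endogenous transcription factor activity. After 24 h compound exposure, reporter mRNA is quantified by RT-PCR, 6-FAM labeling, HpaI digestion and capillary electrophoresis; bidirectional fits are made against DMSO baseline.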

[3] = ATG_RORE_CIS: Attagene CIS-FACTORIAL HepG2 Assay for human RAR-related Orphan Receptor Element (RORE) (AID 2282959); details: HepG2 Attagene cis-factorial RORE reporter, mRNA; actives raise or lower the signal
In short: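 HepG2 cells transiently transfected with multiple cis-element reporter transcription units, exposed to chemical for 24 h. Reporter mRNA quantified by RT-PCR, 6-FAM primer-extension labeling, HpaI digestion and capillary electrophoresis; bidirectional fit versus DMSO baseline.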

[4] = ATG_Sox_CIS: Attagene CIS-FACTORIAL HepG2 Assay for human SRY-box transcription factor (SOX) (AID 2282960); details: HepG2 Attagene cis-factorial SOX reporter, mRNA; actives raise or lower the signal
In short: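 HepG2 cells transiently transfected with cis-element-driven multiple reporter transcription units, dosed 24 h; reporter mRNA measured by RT-PCR, FAM labelling, HpaI digestion and capillary electrophoresis. Bidirectional fit versus DMSO baseline.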

[5] = molecular target: Transcription factor Sp1 (Homo sapiens) (UniProt P08047); assay: ATG_Sp1_CIS: Attagene CIS-FACTORIAL HepG2 Assay for human Specificity Protein 1 (Sp1) (AID 2282961); details: HepG2 Sp1 cis-reporter transcription, actives raise or lower the signal
In short: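 HepG2 cells transiently transfected with multiple reporter transcription units driven by cis-regulatory elements; Sp1-responsive reporter mRNA measured 24 h after dosing by RT-PCR and capillary electrophoresis fluorescence, fitted bidirectionally against DMSO baseline.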

[6] = ATG_SREBP_CIS: Attagene CIS-FACTORIAL HepG2 Assay for human Sterol Regulatory Element Binding (SREBP) (AID 2282962); details: HepG2 Attagene cis-factorial SREBP reporter, mRNA; actives raise or lower the signal
In short: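 mRNA induction of transfected cis-promoter reporters in HepG2 cells, 24 h post-dose. Detection: RT-PCR with 6-FAM-labelled products, HpaI digest, capillary electrophoresis. DMSO served as negative control and baseline.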

[7] = molecular target: Signal transducer and activator of transcription 3 (Homo sapiens) (UniProt P40763); assay: ATG_STAT3_CIS: Attagene CIS-FACTORIAL HepG2 Assay for human Signal Transducer and Activator of Transcription 3 (STAT3) (AID 2282963); details: HepG2, Attagene cis-factorial STAT3 reporter transcription; actives raise or lower the signal
In short: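 Values derive from bidirectional fits relative to DMSO of reporter mRNA levels, measured by RT-PCR with capillary electrophoresis, in HepG2 cells carrying transiently transfected cis-regulated reporter units and exposed 24 h.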

[8] = ATG_TA_CIS: Attagene CIS-FACTORIAL HepG2 Assay for human TA Basal Promoter (AID 2282964); details: HepG2 Attagene CIS-factorial TA basal promoter reporter; actives raise or lower the signal
In short: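 Background-control readout: TA basal promoter reporter mRNA, fitted in both directions relative to DMSO. Measured by RT-PCR and capillary electrophoresis 24 hours after treating HepG2 human liver cells transiently carrying multiplexed cis-regulated reporter constructs.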

[9] = ATG_TCF_b_cat_CIS: Attagene CIS-FACTORIAL HepG2 Assay for human T-Cell-Factor with beta-catenin (TCF/b-cat) (AID 2282965); details: HepG2 TCF/beta-catenin cis-reporter transcription, actives raise or lower the signal
In short: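 HepG2, transient MRTU transfection, cis-element-driven reporters (endogenous TFs). 24 h compound exposure. Readout: reporter mRNA by RT-PCR + 6-FAM primer extension, HpaI digest, capillary electrophoresis. Gain/loss fit vs DMSO baseline.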

[10] = ATG_TAL_CIS: Attagene CIS-FACTORIAL HepG2 Assay for human TAL Basal Promoter (AID 2282966); details: HepG2 Attagene cis-factorial TAL promoter reporter; actives raise or lower the signal;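 further: background control endpoint measuring basal TAL promoter reporter mRNA not a specific factor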
In short: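 Fluorescence of labelled reporter cDNA fragments, resolved by capillary electrophoresis, gave the readout. Human HepG2 liver cells carried transiently transfected cis-element reporter units and were treated for 24 hours; activity was fitted bidirectionally against DMSO.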

[11] = ATG_TGFb_CIS: Attagene CIS-FACTORIAL HepG2 Assay for human Transforming Growth Factor (TGF) (AID 2282967); details: HepG2 Attagene CIS TGFb reporter, mRNA transcription; actives raise or lower the signal
In short: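 Endogenous TGFB1-linked transcription factor activity read as reporter mRNA via RT-PCR and capillary electrophoresis, 24 h after dosing transiently transfected HepG2 cells. Gain or loss of signal fitted relative to DMSO.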

[12] = ATG_VDRE_CIS: Attagene CIS-FACTORIAL HepG2 Assay for human Vitamin D Receptor Element (VDRE) (AID 2282968); details: HepG2 VDRE cis-reporter transcription, actives raise or lower the signal
In short: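 Cell-based multiplexed reporter format in human liver HepG2 cells, 24 h post-dose. Fluorescence from capillary electrophoresis of reporter cDNA gives the signal, with DMSO as negative control and baseline.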

[13] = molecular target: Nuclear receptor subfamily 1 group I member 3 (Homo sapiens) (UniProt Q14994); assay: ATG_CAR_TRANS: Attagene TRANS-FACTORIAL HepG2 Assay for human Constitutive Androstane Receptor (CAR) (AID 2282969; active means hit-call score of the fitted dose curve at least 0.9, where 1 is the maximum;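 further: activators raise reporter mRNA above DMSO so AC50 marks induction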); details: HepG2 Attagene TRANS-FACTORIAL CAR reporter
In short: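 HepG2 cells transiently transfected with GAL4-UAS reporter units; TRANS format reads activity of exogenous chimeric NR-Gal4 protein. After 24 h dosing, reporter mRNA quantified by RT-PCR, 6-FAM labelling and capillary electrophoresis; gain of signal fitted against DMSO.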

[14] = molecular target: Estrogen receptor (Homo sapiens) (UniProt P03372); assay: ATG_ERa_TRANS: Attagene TRANS-FACTORIAL HepG2 Assay for human Estrogen Receptor alpha (ERa) (AID 2282970; active means hit-call score of the fitted dose curve at least 0.9, where 1 is the maximum); details: HepG2 Attagene TRANS ERa GAL4 reporter, mRNA
In short: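 Human liver HepG2, transient transfection of multiple GAL4-UAS reporter units; TRANS format (exogenous NR-Gal4 chimera). 24 h dosing. Readout: reporter mRNA, RT-PCR, 6-FAM primer extension, HpaI digest, capillary electrophoresis. Positive direction vs DMSO.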

[15] = molecular target: X-box-binding protein 1 (Homo sapiens) (UniProt P17861); assay: ATG_Xbp1_CIS: Attagene CIS-FACTORIAL HepG2 Assay for human X-box Binding Protein 1 (XBP1) (AID 2282972); details: HepG2 XBP1 cis-element reporter, Attagene multiplex; actives raise or lower the signal
In short: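 Fluorescence-labelled cDNA fragments from reporter transcripts, separated by capillary electrophoresis, give the signal. Source: HepG2 cells transfected with promoter-driven reporter units, harvested 24 h post-dose. DMSO served as reference for bidirectional curve fitting.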

[16] = ATG_M_19_TRANS: Attagene TRANS-FACTORIAL HepG2 Assay for M19 Transcription Factor (Internal Marker) (AID 2282974; active means hit-call score of the fitted dose curve at least 0.9, where 1 is the maximum); details: HepG2 Attagene TRANS-FACTORIAL M19 internal marker reporter
In short: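 HepG2 cells transiently transfected with multiple GAL4-UAS reporter transcription units were exposed to chemicals for 24 h. Reporter mRNA was read by RT-PCR, 6-FAM primer extension, HpaI digestion and capillary electrophoresis; gain of signal fitted relative to DMSO.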

[17] = ATG_GAL4_TRANS: Attagene TRANS-FACTORIAL HepG2 Assay for GAL4 (Internal Marker) (AID 2282976; active means hit-call score of the fitted dose curve at least 0.9, where 1 is the maximum); details: HepG2 Attagene TRANS GAL4 internal marker reporter
In short: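 First, HepG2 cells were transfected with reporter units under GAL4-UAS control. Next, they were treated with chemical for 24 h. Finally, RNA was reverse-transcribed, PCR-amplified, FAM-labelled and resolved by capillary electrophoresis, with induction scored against DMSO.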

[18] = ATG_PXRE_CIS: Attagene CIS-FACTORIAL HepG2 Assay for human Pregnane X Receptor Element (PXRE) (AID 2282957); details: HepG2 Attagene CIS-FACTORIAL PXRE reporter, mRNA; actives raise or lower the signal
In short: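 Transfect HepG2 with MRTUs (cis promoter elements); dose chemical, incubate 24 h; isolate RNA, RT with oligo(dT), PCR, 6-FAM label, HpaI cut, CE. Gain/loss fit vs DMSO.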

[19] = molecular target: Steroid hormone receptor ERR1 (Homo sapiens) (UniProt P11474); assay: ATG_ERRa_TRANS: Attagene TRANS-FACTORIAL HepG2 Assay for human Estrogen-Related Receptor alpha (ERRa) (AID 2282971; active means hit-call score of the fitted dose curve at least 0.9, where 1 is the maximum); details: HepG2 Attagene TRANS reporter, ERRa transactivation
In short: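 Reporter transcript induction was quantified by RT-PCR and capillary electrophoresis of FAM-labelled, HpaI-cut products after 24 h treatment of HepG2 cells carrying transiently transfected GAL4-UAS reporter units and an exogenous ERRa-Gal4 fusion; activity scored as increase over DMSO.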

Measured: AC50

Nuclear receptor subfamily 1 group I member 3 (Homo sapiens), sequence (Q14994 whole entry, looked up, the tested form may be a part): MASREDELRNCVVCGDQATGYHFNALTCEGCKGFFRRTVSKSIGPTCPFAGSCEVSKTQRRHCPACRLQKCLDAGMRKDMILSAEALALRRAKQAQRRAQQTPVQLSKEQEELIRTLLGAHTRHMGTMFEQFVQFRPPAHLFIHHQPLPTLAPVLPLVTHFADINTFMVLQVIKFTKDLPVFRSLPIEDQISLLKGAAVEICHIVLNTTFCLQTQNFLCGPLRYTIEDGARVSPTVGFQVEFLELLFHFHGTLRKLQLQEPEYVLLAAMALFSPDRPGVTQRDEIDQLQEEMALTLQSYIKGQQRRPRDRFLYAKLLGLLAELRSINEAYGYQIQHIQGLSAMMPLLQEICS
Transcription factor Sp1 (Homo sapiens), sequence (P08047 whole entry, looked up): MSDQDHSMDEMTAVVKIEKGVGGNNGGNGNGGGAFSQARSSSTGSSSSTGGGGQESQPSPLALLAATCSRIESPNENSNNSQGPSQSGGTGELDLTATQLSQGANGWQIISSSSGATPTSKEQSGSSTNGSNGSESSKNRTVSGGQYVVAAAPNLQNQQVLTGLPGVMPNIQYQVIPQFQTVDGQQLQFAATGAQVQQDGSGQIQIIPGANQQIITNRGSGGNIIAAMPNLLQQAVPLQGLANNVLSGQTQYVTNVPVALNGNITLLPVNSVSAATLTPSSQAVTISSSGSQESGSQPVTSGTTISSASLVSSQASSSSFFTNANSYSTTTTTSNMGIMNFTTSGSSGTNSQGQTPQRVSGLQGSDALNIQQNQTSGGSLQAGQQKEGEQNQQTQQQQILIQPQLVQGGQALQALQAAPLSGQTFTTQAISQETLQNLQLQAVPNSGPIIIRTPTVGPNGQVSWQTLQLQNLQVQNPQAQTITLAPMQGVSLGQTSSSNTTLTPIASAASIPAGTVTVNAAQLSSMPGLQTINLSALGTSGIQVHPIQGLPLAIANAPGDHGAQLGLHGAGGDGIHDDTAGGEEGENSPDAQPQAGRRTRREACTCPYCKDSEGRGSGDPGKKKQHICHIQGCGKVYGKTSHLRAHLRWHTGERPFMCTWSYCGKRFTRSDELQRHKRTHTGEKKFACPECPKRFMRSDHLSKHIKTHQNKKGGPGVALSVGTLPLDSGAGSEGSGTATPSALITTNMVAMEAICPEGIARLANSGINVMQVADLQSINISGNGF
Signal transducer and activator of transcription 3 (Homo sapiens), sequence (P40763 whole entry, looked up): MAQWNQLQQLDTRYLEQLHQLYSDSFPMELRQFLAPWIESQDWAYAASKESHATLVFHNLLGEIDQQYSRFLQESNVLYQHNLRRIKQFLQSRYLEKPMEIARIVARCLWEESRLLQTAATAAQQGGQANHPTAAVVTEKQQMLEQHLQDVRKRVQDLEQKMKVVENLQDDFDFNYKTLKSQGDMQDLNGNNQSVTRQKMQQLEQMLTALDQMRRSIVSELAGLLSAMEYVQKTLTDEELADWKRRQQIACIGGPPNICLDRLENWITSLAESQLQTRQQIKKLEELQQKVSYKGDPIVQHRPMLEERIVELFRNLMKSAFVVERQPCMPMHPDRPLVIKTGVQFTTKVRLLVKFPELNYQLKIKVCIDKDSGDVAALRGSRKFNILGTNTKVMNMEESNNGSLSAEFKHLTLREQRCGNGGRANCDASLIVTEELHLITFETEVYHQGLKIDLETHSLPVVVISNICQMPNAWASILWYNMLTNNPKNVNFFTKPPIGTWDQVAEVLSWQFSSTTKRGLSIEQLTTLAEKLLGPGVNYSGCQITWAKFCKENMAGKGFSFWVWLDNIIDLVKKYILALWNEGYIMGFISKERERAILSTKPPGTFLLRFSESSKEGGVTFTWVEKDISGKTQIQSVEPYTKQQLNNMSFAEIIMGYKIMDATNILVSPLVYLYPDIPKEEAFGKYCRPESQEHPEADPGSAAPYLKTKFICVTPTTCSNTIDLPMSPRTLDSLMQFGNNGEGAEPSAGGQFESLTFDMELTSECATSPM
Paired box protein Pax-6 (Homo sapiens), sequence (P26367 whole entry, looked up): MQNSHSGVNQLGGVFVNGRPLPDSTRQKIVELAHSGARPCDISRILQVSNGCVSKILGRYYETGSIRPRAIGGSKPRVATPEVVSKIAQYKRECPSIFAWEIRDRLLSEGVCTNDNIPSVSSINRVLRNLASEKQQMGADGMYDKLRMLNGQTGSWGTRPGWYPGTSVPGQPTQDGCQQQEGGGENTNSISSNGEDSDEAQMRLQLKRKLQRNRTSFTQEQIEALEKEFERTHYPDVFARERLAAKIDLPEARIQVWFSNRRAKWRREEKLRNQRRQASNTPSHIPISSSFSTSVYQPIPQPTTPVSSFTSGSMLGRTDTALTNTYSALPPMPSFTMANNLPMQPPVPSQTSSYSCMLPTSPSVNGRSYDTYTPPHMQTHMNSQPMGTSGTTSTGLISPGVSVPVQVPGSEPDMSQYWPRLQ
Estrogen receptor (Homo sapiens), sequence (P03372 whole entry, looked up, the tested form may be a part): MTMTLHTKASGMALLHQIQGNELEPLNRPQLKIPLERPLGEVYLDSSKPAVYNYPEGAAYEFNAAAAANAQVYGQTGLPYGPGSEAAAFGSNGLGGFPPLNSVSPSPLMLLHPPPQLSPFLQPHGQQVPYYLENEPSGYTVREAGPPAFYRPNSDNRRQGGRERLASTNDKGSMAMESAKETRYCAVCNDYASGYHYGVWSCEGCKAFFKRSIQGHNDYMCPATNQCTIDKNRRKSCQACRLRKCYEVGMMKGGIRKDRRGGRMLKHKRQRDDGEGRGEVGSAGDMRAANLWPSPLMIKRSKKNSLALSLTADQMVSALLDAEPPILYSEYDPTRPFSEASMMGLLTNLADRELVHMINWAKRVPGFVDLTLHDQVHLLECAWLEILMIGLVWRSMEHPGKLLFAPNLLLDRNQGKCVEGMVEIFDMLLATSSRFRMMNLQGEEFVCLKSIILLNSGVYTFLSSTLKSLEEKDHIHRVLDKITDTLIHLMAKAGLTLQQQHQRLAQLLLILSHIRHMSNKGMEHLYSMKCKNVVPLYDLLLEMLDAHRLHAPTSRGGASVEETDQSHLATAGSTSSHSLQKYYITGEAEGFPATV
X-box-binding protein 1 (Homo sapiens), sequence (P17861 whole entry, looked up, the tested form may be a part): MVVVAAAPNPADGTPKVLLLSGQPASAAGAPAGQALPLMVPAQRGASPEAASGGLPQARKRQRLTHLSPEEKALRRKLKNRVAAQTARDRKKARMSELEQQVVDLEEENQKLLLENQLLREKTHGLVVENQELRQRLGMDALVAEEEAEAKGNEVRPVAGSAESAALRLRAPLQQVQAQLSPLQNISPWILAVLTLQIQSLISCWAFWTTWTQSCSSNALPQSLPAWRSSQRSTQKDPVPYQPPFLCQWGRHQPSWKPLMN
Steroid hormone receptor ERR1 (Homo sapiens), sequence (P11474 whole entry, looked up, the tested form may be a part): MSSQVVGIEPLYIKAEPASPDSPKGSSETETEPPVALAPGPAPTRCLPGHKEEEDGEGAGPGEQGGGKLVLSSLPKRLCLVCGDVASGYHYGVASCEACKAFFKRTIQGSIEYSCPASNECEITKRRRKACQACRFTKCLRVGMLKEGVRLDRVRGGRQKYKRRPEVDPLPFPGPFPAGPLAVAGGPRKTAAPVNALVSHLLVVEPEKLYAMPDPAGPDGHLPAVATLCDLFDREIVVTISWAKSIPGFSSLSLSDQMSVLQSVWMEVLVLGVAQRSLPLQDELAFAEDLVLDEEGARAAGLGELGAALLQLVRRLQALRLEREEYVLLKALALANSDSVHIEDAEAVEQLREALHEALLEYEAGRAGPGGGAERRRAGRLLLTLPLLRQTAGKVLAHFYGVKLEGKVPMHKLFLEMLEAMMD

Clc1ccc(C(c2ccc(Cl)cc2)C(Cl)Cl)cc1
active: [1] 62.7 µM | [5] 59.8 µM | [6] 56.4 µM | [12] 15.7 µM | [14] 16.2 µM | [15] 56.2 µM
not listed: [18] | [19]
inactive: all other assays above

c1ccc(N=Nc2ccccc2)cc1
not listed: [2] | [3] | [14] | [15] | [16]
inactive: all other assays above

Cc1cccc(N)c1N
inactive: [4] | [5] | [6] | [7] | [8] | [10] | [11] | [13]
active: [1] 106 µM | [3] 106 µM | [9] 190 µM | [12] 106 µM | [15] 150 µM

ClC1=C(Cl)C2(Cl)C3C(Cl)C=CC3C1(Cl)C2(Cl)Cl (stereo not given)
active: [1] 139 µM | [5] 168 µM
inactive: [2] | [4] | [6] | [7] | [8] | [9] | [10] | [11] | [14]
